# Screens (PubChem)
# TDP1 cell CPT: DT40-hTDP1 cell growth loss with CPT; chicken DT40 Tdp1-/-;hTDP1 cells + 20 nM CPT, ATP luminescence, 48 h; Potency, µM (titrated, usually from 46.2 µM), hits mostly inhibitors; 420,000 compounds, 12% hits; AID 686979; also: nearly all actives have a fitted effect of over 55% in size
#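 Cell growth measured by CellTiter-Glo luminescence after a minimum 48 h, 37 C compound exposure with 20 nM CPT in Tdp1-knockout DT40 cells stably expressing hTDP1, seeded 400/well; qHTS titration format.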
# TDP1 inh: inhibitors of human tyrosyl-DNA phosphodiesterase TDP1. Q9NUW8. recombinant TDP1, AlphaScreen DNA substrate cleavage. Potency, µM (highest dose often 130 µM), most hits filed as inhibitors. 350,000 compounds, 0.28% hits. AID 485290; also: nearly all actives have a fitted effect of over 40% in size
# Target sequence (Q9NUW8 whole entry, looked up): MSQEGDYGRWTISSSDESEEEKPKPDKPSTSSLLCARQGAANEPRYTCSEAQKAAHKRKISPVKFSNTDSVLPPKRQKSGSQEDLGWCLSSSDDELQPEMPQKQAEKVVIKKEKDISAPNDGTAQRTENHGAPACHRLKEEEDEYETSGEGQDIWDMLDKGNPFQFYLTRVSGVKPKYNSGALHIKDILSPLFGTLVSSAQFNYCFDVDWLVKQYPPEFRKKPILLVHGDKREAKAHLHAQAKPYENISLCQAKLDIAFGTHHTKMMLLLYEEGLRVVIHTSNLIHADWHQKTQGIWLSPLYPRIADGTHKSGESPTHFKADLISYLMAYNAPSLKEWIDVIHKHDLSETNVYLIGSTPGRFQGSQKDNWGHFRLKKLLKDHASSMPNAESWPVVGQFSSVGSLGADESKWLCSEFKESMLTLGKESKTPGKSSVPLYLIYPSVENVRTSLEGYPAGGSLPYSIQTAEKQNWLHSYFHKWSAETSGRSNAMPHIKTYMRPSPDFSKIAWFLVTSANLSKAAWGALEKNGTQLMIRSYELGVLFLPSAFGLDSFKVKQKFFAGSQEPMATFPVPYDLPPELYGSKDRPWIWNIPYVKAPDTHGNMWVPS
#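 E. coli-derived human Tdp1, 1 nM final. Cpd preinc 15 min RT; substrate 15 nM final, 5 min RT; AS bead mix 10 ug/ml final, 10 min RT. Signal loss = tyrosine-FITC cleavage. No-enzyme wells = max signal.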
# ELG1 repair inh: blocks ELG1-dependent DNA repair in HEK293T cells. 330,000 compounds, 2.3% hits. Potency, µM (highest dose often 46.1 µM), usual class: inhibitors. AID 504467. HEK293T ELG1-luciferase reporter, luminescence, 16 h; DNA damage induced by 5-fluorouridine; also: nearly all actives have a fitted effect of over 55% in size
#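 HEK293T cells expressing luciferase-tagged ELG1 (2,000/well) received 5-Fluorouridine plus compound or DMSO for 16 hr at 37 °C. Luciferase was read by ONE-Glo luminescence after 30 min at room temperature.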
# Giardia killer: Giardia lamblia killing; 340,000 compounds, 0.15% hits; Giardia lamblia trophozoite viability; activity change, % at 7.66 µM, hits read low; in the data active = activity change below about -80%; inconclusive = between about -30% and that limit;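 also: parasites exposed to compound for two days anaerobically before the ATP read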
#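 Giardia lamblia trophozoites (100 cells/well) were incubated with compounds for 48 h at 37 deg C under anaerobic conditions. Viability was read as ATP content by one-step luminescence after 15-30 min at room temperature.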
# IL-1B inflam inh: inhibitors of inflammasome signaling (IL-1 beta secretion) | THP-1 LPS/ATP IL-1B secretion, AlphaLISA, 16 h; hits give low values | activity change, % at 57.5 µM | 360,000 compounds, 4.7% hits; in the data active = activity change below about -50%; inconclusive = mostly about -30% to -49%
#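 THP-1 cells pretreated 1 hr with compounds (up to 57.5 uM final), then stimulated with LPS (250 ng/mL final) plus ATP (1.25 mM final); secreted IL-1B measured by AlphaLISA after 16 hr, decreased signal indicating inhibition.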
# TDP1 cell noCPT: qHTS for Inhibitors of human tyrosyl-DNA phosphodiesterase 1 (TDP1): qHTS in cells in absence of CPT; DT40 Tdp1-/- hTDP1 cells, no CPT, ATP luminescence, 48 h; Potency, µM (series often up to 46.2 µM), hits mostly inhibitors; 420,000 compounds, 15% hits; AID 686978, 2013; also: nearly all actives have a fitted effect of over 55% in size
#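 Luminescent ATP content (CellTiter-Glo) served as the growth readout. Knockout chicken DT40 cells expressing human TDP1 were exposed to compounds without camptothecin for a minimum 48 hr at 37 °C.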
# ELG1 FLuc counter: luciferase inhibition in cell-free luciferin readout for ELG1 hits; AID 624247; Potency, µM (top dose mostly 46.1 µM), actives largely listed as inhibitors; cell-free firefly luciferase luminescence counter-screen, ViewLux; 350 compounds, 3% hits; shares compounds with ELG1 repair inh
# ELG1 Luc conf: inhibits ELG1-dependent DNA repair in HEK293T cells, confirmed; shares compounds with ELG1 repair inh; Potency, µM (titrated, usually from 46.1 µM), most hits filed as inhibitors; 670 compounds, 68% hits; HEK293T ELG1-luciferase levels, luminescence; cells co-treated with 5-fluorouridine; also: nearly all actives have a fitted effect of over 55% in size
# ELG1 MMS Luc: MMS-stimulated human ELG1 repair inhibition, confirmed. 670 compounds, 53% hits. AID 624249. HEK293T luciferase-tagged ELG1 level, MMS stimulated. shares compounds with ELG1 repair inh. Potency, µM (doses to about 46.1 µM), actives largely listed as inhibitors; also: nearly all actives have a fitted effect of over 60% in size
# ELG1 5FU viab: confirmation of ELG1 repair inhibitors: viability with 5FU. cell viability with 5-FU, ELG1-dependent repair. Potency, µM (top dose mostly 46.1 µM), actives largely listed as cytotoxic. shares compounds with ELG1 repair inh. 670 tested, under 10 active;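 also: ELG1-luc HEK293T cells cotreated with 5-fluorouridine at 10 µM final; viability measured 16 h after compound addition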
# ELG1 MMS viab: confirmation of ELG1 repair inhibitors: viability with MMS; shares compounds with ELG1 repair inh; Potency, µM (highest dose often 46.1 µM), actives largely listed as cytotoxic; 670 compounds, 33% hits; Cell viability with MMS, ELG1-dependent DNA repair;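 also: ELG1-luc HEK293T cells co-treated with 10 µM MMS; viability read 16 h after compound addition; nearly all actives have a fitted effect of over 60% in size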
# ELG1 unstim viab: unstimulated viability counter-screen for ELG1 repair hits; shares compounds with ELG1 repair inh; cell viability counter-screen, unstimulated, luminescence; Potency, µM (highest dose often 45.9 µM), hits mostly cytotoxic; 900 compounds, 8% hits; AID 624252;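 also: compound exposure lasted 16 hours before reading; nearly all actives have a fitted effect of over 55% in size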
# FLuc biochem: inhibits purified firefly luciferase, counter-screen for ELG1 hits; shares compounds with ELG1 repair inh; purified firefly luciferase, luminescence counter-screen; Potency, µM (series often up to 57.5 µM), most hits filed as inhibitors; 350 compounds, 10% hits; AID 624253
# Hits are given with their value; - = inactive; ? = inconclusive; . = no result shown; [ ] = remark or other dose. A selection: hits, their analogues and other compounds. The true share with any hit is near 19%. Unless noted, calls follow the shape of the dose curve; as a rule, active = well fitted curve in the direction sought with a large enough effect; inconclusive = small, poorly fitted or top-dose-only effect, or another doubt; inactive = no such curve, though single readings can be large; an effect the other way counts as inactive or inconclusive.
SMILES,TDP1 cell CPT,TDP1 inh,ELG1 repair inh,Giardia killer,IL-1B inflam inh,TDP1 cell noCPT,ELG1 Luc conf,ELG1 MMS Luc,ELG1 5FU viab,ELG1 MMS viab,ELG1 unstim viab,others
O=C(OCC(=O)N1CCN(C(=O)c2ccco2)CC1)c1ccccc1OCc1ccccc1,-,-,-,-,-,-,.,.,.,.,.,
O=C(Nc1nnc(-c2ccccc2Cl)o1)c1ccc(S(=O)(=O)N2CCCCCC2)cc1,4.6µM,-,1µM,-,-,5.8µM,?,?,-,-,?,ELG1 FLuc counter=-;FLuc biochem=-
Cc1ccc2cc(CN(CC3CCCO3)C(=S)Nc3ccccc3)c(=O)[nH]c2c1C (stereo not given),2.9µM,-,4.6µM,-,-53,2.6µM,4µM,?,?,-,?,
COc1cccc(NC(=O)COC(=O)c2sccc2C)c1,-,-,?,-,-,-,.,.,.,.,-,
CC(=O)c1ccc(NC(=O)Cn2ncc3c4ccccc4n(Cc4ccccc4)c3c2=O)cc1,-,-,.,.,.,-,.,.,.,.,.,
CCCCc1ccc(S(=O)(=O)NC2CCS(=O)(=O)C2)cc1 (stereo not given),21µM,-,3.7µM,-,-,21µM,-,11µM,-,11µM,-,
COc1ccc(NC(=O)NCCc2cccc(Cl)c2)cc1OC,-,-,?,-,-,-,.,.,.,.,.,
Cc1ccsc1C(=O)N1CCCC(CCC(=O)N2CCN(c3ccccn3)CC2)C1 (stereo not given),?,-,?,-,-,?,.,.,.,.,.,
CN(C)c1ccc(/C=C2\CCc3ccccc32)cc1,?,.,.,.,.,?,.,.,.,.,-,
O=C(CSc1ccc2nnc(-c3cccc(F)c3)n2n1)N1CCCc2ccccc21,?,-,12µM,-,-,18µM,14µM,?,-,-,-,ELG1 FLuc counter=-;FLuc biochem=-
COc1ccc(NS(=O)(=O)c2cccc(C(=O)OCC(=O)N3CCN(c4ccc(OC)cc4)CC3)c2)cc1,13µM,.,4.6µM,-,-,13µM,?,7.9µM,-,7.9µM,?,
Cc1cc(OCC(=O)NCC2(N3CCOCC3)CCCCC2)ccc1Cl,?,-,.,.,.,?,.,.,.,.,.,
CC1CN(C(=O)c2ccc(S(=O)(=O)Nc3cccc(C(F)(F)F)c3)cc2)CC(C)O1 (stereo not given),-,-,-,-,-,?,.,.,.,.,.,
NC(=O)c1ccc(N2CCN(c3ccc(O)cc3)CC2)c([N+](=O)[O-])c1,?,-,4.1µM,-,-,16µM,6.3µM,-,?,?,-,
Cn1cccc1C(=O)OCC(=O)N1CC(=O)Nc2ccccc21,-,-,-,-,?,-,.,.,.,.,.,
COC(=O)Cn1c2[n+](c3ccccc31)CC(O)CS2 (stereo not given),-,-,?,-,-,-,-,-,-,-,-,ELG1 FLuc counter=-;FLuc biochem=-
Cc1c(C(C)C)c(=O)n(-c2ccc(S(=O)(=O)NCc3ccccc3)cc2)n1C,?,-,1.5µM,-,-,8.2µM,?,1.3µM,-,1.3µM,?,
COc1cc(-c2noc(C)c2/C=C/c2cccc([N+](=O)[O-])c2)cc(OC)c1OC,1.3µM,.,2.6µM,-,-,1.6µM,2µM,7.1µM,?,?,?,
CCCCCCC1(C)NC(=S)N(c2ccccc2)N1 (stereo not given),-,-,?,-,-,?,-,-,-,-,?,
CC(=O)NCCc1ccc(O)cc1,-,.,-,-,-,-,.,.,.,.,.,
O=C(/C=C\Nc1ccccn1)c1ccccc1,-,-,?,-,-,-,.,.,.,.,.,
CCOc1ccc(C(C(=O)NC2CCCC2)N(C(=O)c2snc(C(N)=O)c2N)c2cccc(O)c2)cc1 (stereo not given),?,.,4.6µM,-,-,16µM,2µM,?,?,-,?,
COc1ccc(/C=C/C(=O)c2c(O)ccc3c(C)cc(=O)oc23)cc1,?,-,-,-,?,?,.,.,.,.,.,
COc1ccc(CCNS(=O)(=O)c2cccc([N+](=O)[O-])c2)cc1OC,-,.,-,-,-,-,.,.,.,.,.,
CCOCCCNC(=O)C1CCN(c2cc(C)nc3c(-c4ccc(OC)c(OC)c4)c(C)nn23)CC1,-,-,2.6µM,-,-,?,?,-,?,-,-,
COc1cc2ccccc2cc1C(=O)Nc1ccc(Br)cn1,?,.,?,-,-,-,.,.,.,.,.,
COc1ccc(C(=O)c2ccccc2)c2c(O)ccc(C(=O)c3ccccc3)c12,?,-,?,-,-,16µM,5µM,1.6µM,-,2.2µM,?,
Cc1ccc(NC(=S)N(Cc2cccs2)Cc2cc3cccc(C)c3[nH]c2=O)cc1,21µM,-,?,-,-,12µM,4.4µM,?,?,-,-,
O=C(NCc1nnc2n1CCN(Cc1ccc(C(F)(F)F)cc1)CC2)c1ccccn1,-[9.04 µM],.,.,.,.,-,.,.,.,.,.,
CN(Cc1cccc(-n2cccn2)c1)Cc1cn(C)nc1-c1ccccc1F,?,-,-,-,-,?,.,.,.,.,.,
